ALR H2O2 inh – blocks human ALR sulfhydryl oxidase activity | purified ALR, DTT oxidation, H2O2 HRP-luminol luminescence | inhibition, % (test concentration not listed) | 3.8% of 290,000 active;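 active = mean replicate inhibition above about 79%, with every replicate also reaching it, limit read from the data; inconclusive = only one of the two criteria met; inactive = mean below limit and not every replicate reaching it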
Target sequence (P55789 whole entry, looked up): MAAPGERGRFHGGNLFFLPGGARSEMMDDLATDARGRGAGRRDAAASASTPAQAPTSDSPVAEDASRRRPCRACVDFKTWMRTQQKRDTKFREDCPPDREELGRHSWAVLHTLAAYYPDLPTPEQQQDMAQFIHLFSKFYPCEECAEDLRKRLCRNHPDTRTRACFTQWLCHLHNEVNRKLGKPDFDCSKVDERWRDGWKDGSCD
HIF act – HIF pathway transcriptional activation | AID 1910 | 0.32% of 300,000 active | U2OS HRE-luciferase reporter, luminescence; normalized: DMSO 0%, desferrioxamine 100% | activation, % at 7.5 µM (by protocol);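 active = mean activation of at least 10% of the iron chelator positive control signal, with at least half of replicates also reaching 10%; inconclusive = mean and replicate majority disagree about reaching 10%; inactive = mean and most replicates under 10%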
AI-2 QS mod – Vibrio harveyi AI-2 quorum sensing modulation; Vibrio harveyi JMH597 AI-2 luminescence/OD600 ratio, 9 h; hits give low values; strain lacks LuxN and CqsS sensors; 0 = neutral-control median; activity change, % at 7.5 µM; 0.4% of 300,000 active; AID 2094; in the data active = activity change below about -75%, passing the limit was not always enough; inconclusive = no clear call, values can overlap the other calls;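 note: luminescence divided by OD600 gain over 9 h not by final OD600 alone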
Mot1-301 SUMO – blocks SUMOylation pathway, rescuing yeast Mot1-301 growth; S. cerevisiae Mot1-301 growth rescue, ATP luminescence, 38.5C; percent above DMSO median, 100 means doubled; growth rescue, % at 18.8 µM; 1% of 320,000 active;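 active = every valid replicate shows activation above 250% relative to neutral control wells; inactive = the rest, any valid replicate at or below 250%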
JMH597 growth rt – retest: blocks Vibrio harveyi JMH597 growth | shares compounds with AI-2 QS mod | OD600 absorbance, 9 h; lacks LuxN and CqsS sensors | growth inhibition, % at 7.5 µM | 1% of 750 active;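 active = every replicate shows growth inhibition above 50%; inconclusive = at least half, but not all, replicates pass that cutoff; inactive = fewer than half of replicates pass it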
BB721 const-QS lum – retest counter-screen: BB721 constitutive quorum sensing luminescence decrease; 95% of 750 active; shares compounds with AI-2 QS mod; Vibrio harveyi BB721 luminescence, 9 h; inhibition, % at 7.5 µM;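 active = inhibition above about 80% in every replicate, not just on average, limit read from the data; inconclusive = at least half of replicates past the limit, but not all; inactive = fewer than half of replicates past the limit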
BB721 growth – retest: blocks Vibrio harveyi BB721 growth; growth inhibition, % at 7.5 µM; OD600 absorbance, 9 h; AID 2728; 3% of 750 active; shares compounds with AI-2 QS mod;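 active = every replicate shows growth inhibition above 50%; inconclusive = at least half but not all replicates above 50% inhibition; inactive = under half of replicates above 50% inhibition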
JMH597 AI-2 mod – Vibrio harveyi AI-2 signaling luminescence modulation – JMH597 strain, confirmation | shares compounds with AI-2 QS mod | Vibrio harveyi JMH597 AI-2 quorum sensing luminescence, 9 h; luxN and CqsS knockout, AI-2 only | inhibition, % at 7.5 µM | 97% of 750 active | AID 2736;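 active = every replicate shows more than 75% inhibition of signal versus neutral control wells; inconclusive = half to three quarters of replicates exceed 75% inhibition; inactive = fewer than half of replicates exceed 75% inhibition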
Yeast Mot1 SUMO – inhibits SUMO pathway, affecting Mot1-301 yeast growth; growth activity, percent, % at 42 µM; AID 493004; S. cerevisiae Mot1-301 galactose growth, ATP luminescence, 24 h; -100 = growth of slx-deleted rescue strain; 2,300 tested, under 10 active; shares compounds with Mot1-301 SUMO;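 active = Signal drops as the depositor expects, and the fitted half-maximal dose is no more than ten times the top valid tested dose; inconclusive = Poor fit, or a flat curve whose signal drops by 30% to 70%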;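 note: more negative values mean stronger growth rescue toward the control strain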
Of the large screens only hits and unclear results are named; the others gave an inactive call (follow-up assays come after a bar, where shown). Sampled rows, rich in hits. Any-hit rate of the full collection: about 4.8%.

CC(C)C[C@@H](C(=O)N[C@@H](C(=O)O)c1ccccc1)N1C(=O)N2CCc3c([nH]c4ccccc34)[C@@]2(C)C1=O	none
CN(C)S(=O)(=O)c1ccc(NC(=O)COc2ncnc3c2cnn3-c2ccccc2)cc1	AI-2 QS mod inconclusive | JMH597 growth rt inactive | BB721 const-QS lum 91 | BB721 growth inactive | JMH597 AI-2 mod 95
COc1cccc(-c2nc(CS(=O)(=O)CC(=O)N3CCCCC3)c(C)o2)c1	none
Nc1nc(NCc2ccccc2)nc(NCc2ccccc2)c1[N+](=O)[O-]	none (no result: HIF act)
CCOC(=O)C1CCCN(S(=O)(=O)c2cc3c4c(c2)CCC(=O)N4CCC3)C1 (configuration not stated)	none (no result: ALR H2O2 inh)
CCCC1(C(=O)OCC)NC(c2ccc(O)cc2)C2C(=O)N(c3ccc4c(c3)OCCO4)C(=O)C21 (configuration not stated)	none
Nn1c(SCC(=O)Nc2ccc(OC(F)F)cc2)nnc(Cc2ccccc2)c1=O	ALR H2O2 inh 98, AI-2 QS mod -92 | JMH597 growth rt inactive | BB721 const-QS lum 96 | BB721 growth inconclusive | JMH597 AI-2 mod 97
CCOc1ccc(NC(=O)C2CCCN2S(=O)(=O)c2ccc(OCC)cc2)cc1 (configuration not stated)	none
CCc1ccc(OCC(=O)Nc2ccc(S(=O)(=O)Nc3ccccn3)cc2)cc1	AI-2 QS mod -85 | JMH597 growth rt inactive | BB721 const-QS lum 89 | BB721 growth inactive | JMH597 AI-2 mod 96
COC(=O)c1ccc(OCCOc2ccccc2C)cc1	none
CCN(CC)S(=O)(=O)c1cc(NC(=O)C2CSC3(C)CCC(=O)N23)ccc1C (configuration not stated)	none (no result: HIF act, AI-2 QS mod)
CC(Nc1ccc(Br)cn1)c1cc(Cl)ccc1O (configuration not stated)	AI-2 QS mod -86 (no result: ALR H2O2 inh, Mot1-301 SUMO) | JMH597 growth rt inactive | BB721 const-QS lum 96 | BB721 growth inactive | JMH597 AI-2 mod 97
O=C(/C=C/c1ccccc1Cl)NCc1ccco1	AI-2 QS mod -83 | JMH597 growth rt inactive | BB721 const-QS lum 93 | BB721 growth inactive | JMH597 AI-2 mod 94
Cc1cccc(C(=O)NNC(=O)C2CC2)c1	none
COc1ccc(OCC(=O)Nc2ccc(S(=O)(=O)Nc3cc(C)on3)cc2)cc1	AI-2 QS mod -84 (no result: ALR H2O2 inh) | JMH597 growth rt inactive | BB721 const-QS lum 91 | BB721 growth inactive | JMH597 AI-2 mod 92
CN(C)S(=O)(=O)c1ccc(C(=O)OCCc2ccccc2)cc1	AI-2 QS mod -92 | JMH597 growth rt inactive | BB721 const-QS lum 96 | BB721 growth inactive | JMH597 AI-2 mod 98
O=S(=O)(c1ccc(Br)s1)n1cccn1	AI-2 QS mod -91 | JMH597 growth rt inactive | BB721 const-QS lum 98 | BB721 growth inactive | JMH597 AI-2 mod 100
Cc1ccc2sc(NC(=O)CN3C(=O)c4ccccc4C3=O)nc2c1C	AI-2 QS mod -95 | JMH597 growth rt inactive | BB721 const-QS lum 95 | BB721 growth inactive | JMH597 AI-2 mod 97
Cc1cc(NS(=O)(=O)c2ccc(C(C)C)cc2)no1	AI-2 QS mod -86 | JMH597 growth rt inactive | BB721 const-QS lum 87 | BB721 growth inactive | JMH597 AI-2 mod 100
CCOc1ccc(-n2c(N)c(C(=O)N3CCN(C)CC3)sc2=S)cc1	none
CCOCCCNC(=S)N(CCO)Cc1cc2cc3c(cc2[nH]c1=O)OCCO3	none
CSc1ccc(S(=O)(=O)N2CCC(C(=O)NCc3ccco3)CC2)cc1	AI-2 QS mod -90 | JMH597 growth rt inactive | BB721 const-QS lum inactive | BB721 growth inactive | JMH597 AI-2 mod 100
Cc1cccc2sc(NC(=O)CN3C(=O)c4ccccc4C3=O)nc12	AI-2 QS mod -84 | JMH597 growth rt inactive | BB721 const-QS lum 94 | BB721 growth inactive | JMH597 AI-2 mod 97
C(=C\c1nc(-c2cccnc2)no1)/c1ccccc1	AI-2 QS mod -95 | JMH597 growth rt inactive | BB721 const-QS lum 98 | BB721 growth inactive | JMH597 AI-2 mod 99
CC(C)=CC(=O)OCC(=O)Nc1ccc(SC(F)F)cc1	AI-2 QS mod -87 | JMH597 growth rt inactive | BB721 const-QS lum 93 | BB721 growth inactive | JMH597 AI-2 mod 96
CC1(C)NC(=O)N(CCC(=O)Nc2cc(C(F)(F)F)ccc2Cl)C1=O	none (no result: HIF act, AI-2 QS mod)
O=C(N/N=C/c1ccc(N2CCOCC2)cc1)c1ccc(NS(=O)(=O)c2cccs2)cc1	none
CCC(CC)c1nnc(NC(=O)CN2C(=O)c3ccccc3C2=O)s1	none
COc1ccc(C(=O)Cn2nnc(-c3ccccc3F)n2)cc1	AI-2 QS mod -86 | JMH597 growth rt inactive | BB721 const-QS lum 95 | BB721 growth inactive | JMH597 AI-2 mod 97
COc1ccc(-c2nnc(NC(=O)c3ccc(S(=O)(=O)N4CCCc5ccccc54)cc3)o2)cc1	none
Cc1c(Br)c(C(=O)NNC(=O)c2ccc(C(C)(C)C)cc2)nn1C	AI-2 QS mod -88 (no result: ALR H2O2 inh) | JMH597 growth rt inactive | BB721 const-QS lum 96 | BB721 growth inactive | JMH597 AI-2 mod 97
O=C(c1ccccc1F)N1CCN(S(=O)(=O)c2ccc(S(=O)(=O)N3CCCCC3)cc2)CC1	none (no result: HIF act, AI-2 QS mod)
CCCCC(Br)C(=O)Nc1ccc(S(=O)(=O)Nc2cc(C)nc(C)n2)cc1 (configuration not stated)	AI-2 QS mod -86 (no result: ALR H2O2 inh) | JMH597 growth rt inactive | BB721 const-QS lum 88 | BB721 growth inactive | JMH597 AI-2 mod 90
CCCCCCN1C=CC=C/C1=C\C=C(C#N)C#N	none
COc1ccc(S(=O)(=O)Nc2ccc(Nc3ccccc3)cc2)cc1	AI-2 QS mod -97 | JMH597 growth rt 68 | BB721 const-QS lum 100 | BB721 growth inactive | JMH597 AI-2 mod 100
O=C(COc1ccc(S(=O)(=O)N2CCOCC2)cc1)Nc1ccccc1Cl	none (no result: AI-2 QS mod)
CC1CCCN(S(=O)(=O)c2ccc(NC(=O)C3CC(=O)N(c4ccccc4)C3)cc2)C1 (configuration not stated)	none (no result: AI-2 QS mod)
Cc1ccc(-c2csc(N3CCC(C(N)=O)CC3)n2)cc1	none (no result: HIF act, AI-2 QS mod)
CCNC(=O)COC(=O)CCC(=O)c1ccc(F)cc1	none
COc1ccc(CC(=O)Nc2ccc(S(=O)(=O)Nc3ncccn3)cc2)cc1	AI-2 QS mod -91 (no result: ALR H2O2 inh) | JMH597 growth rt inactive | BB721 const-QS lum 93 | BB721 growth inactive | JMH597 AI-2 mod 96
N/C(=N\OC(=O)CC1CCCCC1)c1cccc(Br)c1	AI-2 QS mod -80 | JMH597 growth rt inactive | BB721 const-QS lum 96 | BB721 growth inactive | JMH597 AI-2 mod 96
COc1ccc2nc(-c3ccccc3)nc(SCC(=O)NCC3CCCO3)c2c1 (configuration not stated)	none
O=C(OCC(=O)N1N=C(c2ccc(Cl)cc2)CC1c1ccco1)c1cccnc1 (configuration not stated)	none (no result: HIF act, AI-2 QS mod)
Cc1ccc(C(=O)NCCCN2CCOCC2)cc1	Mot1-301 SUMO 410 | Yeast Mot1 SUMO inactive

Screening data deposited in PubChem BioAssay by Broad Institute.
